Among all 340,000 compounds or so, about 6,200 (1.8%) were called active. Not shown: some 10% with an inconclusive outcome. The sample holds actives, similar compounds and a random draw of the others, so the mix is not that of the screen. Values without a mark were called inactive. Calls follow the shape of the dose curve; as a rule, active = well fitted activation curve with a large enough effect; inconclusive = small, poorly fitted or top-dose-only effect; inactive = no such curve, though single readings can be large or run the other way.
Assay: A quantitative high throughput screen for small molecules that induce DNA re-replication in SW480 colon adenocarcinoma cells. Also: nearly all actives have a fitted effect of over 55% in size. As to re-replication activation: % of control where 0% means no effect.
Settings: Hoechst DNA content imaging, 48 h; series mostly up to 46.1 µM; re-replication activation: at the top concentration
Outline: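 Per well, 250 cells were exposed to pinned compound for 48 hr. Nuclear DNA was visualised with Hoechst (40 min, 37 C) and total object intensity recorded by fluorescence scanning.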
Potency is read from the fitted curve at half-maximal effect.

Row | SMILES | re-replication activation [%] | Potency
1 | COc1ccc(CCC(=O)Nc2ccc(Cl)c(S(=O)(=O)N3CCOCC3)c2)cc1OC | 0.713 | 
2 | Cc1ccccc1-c1nc(C#N)c(NCc2ccco2)o1 | 0.177 | 
3 | Oc1ccc(CNc2ccccc2O)cc1 |  | 20.6 µM (active)
4 | O=C(NC(Nc1nc2ccc([N+](=O)[O-])cc2s1)(C(F)(F)F)C(F)(F)F)c1ccccc1 |  | 20.6 µM (active)
5 | Cc1cn([C@H]2CC(F)[C@@H](CO)O2)c(=O)[nH]c1=O (stereo partly drawn) | -0.164 | 
6 | CC[C@]1(C(=O)OC)[C@H]2C(=O)N(C)C(=O)[C@H]2[C@H]2CN(C)C(=NCc3ccccc3)N21 | -0.109 | 
7 | Cc1ccc(S(=O)(=O)N2CCCCC2)cc1C(=O)N1CCN(CCO)CC1 | 4.03 | 
8 | Cc1ccc(C(C(=O)NCC2CCCO2)N(C(=O)c2snc(C(N)=O)c2N)c2ccc(C(C)C)cc2)o1 (stereo not drawn) |  | 18.4 µM (active)
9 | O=C1OC(Cc2ccccc2)C(c2ccccc2)C1=O (stereo not drawn) | -2.6 | 
10 | COc1ccc(C(=O)COC(=O)c2c(C)noc2C)cc1Cl | -8.23 | 
11 | Cc1cc(NC(=O)CSc2nnc(-c3ccco3)n2N)no1 | -6.78 | 
12 | Oc1c(C(c2ccccn2)N2CCOCC2)ccc2cccnc12 (stereo not drawn) | 17.7 | 
13 | O=C(COC(=O)c1cccnc1Cl)NC(=O)NC1CCCCC1 | -1.97 | 
14 | CN(C)c1nc(Nc2ccc(Cl)c(Cl)c2)nc(N(C)C)n1 |  | 23.1 µM (active)
15 | CC(=O)Oc1ccc2c(c1)C(=O)c1ccccc1C2=O | -16.9 | 
16 | CC(C)NC(=O)Nc1cccc2c1O[C@@H](CN(C)S(=O)(=O)c1ccc(F)cc1)[C@@H](C)CN([C@H](C)CO)C2=O | 16 | 
17 | O=C1COc2ccc(C(=O)COC(=O)CCOc3ccccc3)cc2N1 | -4.67 | 
18 | O=C(OCCOc1ccccc1Cl)c1cc(S(=O)(=O)N2CCCCC2)ccc1N1CCOCC1 | -2.46 | 
19 | C/[N+]([O-])=C\c1ccc([N+](=O)[O-])o1 |  | 14.6 µM (active)
20 | O=C(CN1C(=O)C2C3CCC(C3)C2C1=O)Oc1ccc2ccccc2c1 (stereo not drawn) | -7.39 | 
21 | Cc1ccc(S(=O)(=O)NCC(=O)NNC(=O)c2ccc(Br)cc2)cc1C | -3.8 | 
22 | O=c1oc2ccccc2cc1-c1cn(-c2ccccc2)c(=S)[nH]1 |  | 9.2 µM (active)
23 | CC(=O)NC(CC(=O)Nc1ccc(S(=O)(=O)N2CCOCC2)cc1)c1ccccc1 (stereo not drawn) | -3.64 | 
24 | Cc1cccc(C2=N/C(=C/c3cccs3)C(=O)O2)c1 |  | 4.61 µM (active)

Row | SMILES | re-replication activation [%] | Potency
25 | COc1ccc2c(c1)c(=Cc1ccc(N(C)C)cc1)c1cc(-c3ccccc3)[n+](C)n12 | -3.87 | 
26 | Cc1ccc(-c2cc(=O)c3ccc(F)cc3[nH]2)cc1 | 11.6 | 
27 | Nc1cc2c(cc1Br)-c1ccc(F)cc1C2=O | -4.87 | 
28 | CNC(=S)NNC(=O)c1sccc1OCc1ccccc1 | -0.0576 | 
29 | Cc1cccc(Nc2nc3c(S(=O)(=O)c4ccccc4)nnn3c3ccccc23)c1C | 0.398 | 
30 | CC(=O)NC(=O)c1ccccc1O | -1.55 | 
31 | O=c1nc(NO)ccn1C1CCCO1 (stereo not drawn) | -2.96 | 
32 | C[C@@H](NC(=O)OC(C)(C)C)c1nnc(S(=O)(=O)Cc2ccccc2)o1 |  | 13 µM (active)
33 | O=C(CCC(=O)N1CCN(S(=O)(=O)c2ccc(Cl)cc2)CC1)NCc1cccc(C(F)(F)F)c1 | -18.8 | 
34 | C=CCSc1nc(Cc2ccc(Cl)cc2)nc2ccccc12 | 0.994 | 
35 | COc1cccc2c1C(=O)c1c(O)c3c(c(O)c1C2=O)CC(O)(C(C)=NNC(=O)c1ccc(Cl)c(Cl)c1)CC3OC1CC(N)C(O)C(C)O1 (stereo not drawn) | 0.405 | 
36 | OC(COc1ccccc1)CN1CCN(c2cccc(Cl)c2)CC1 (stereo not drawn) | 6.18 | 
37 | O=C(NCCN1CCOCC1)c1ccc2c(c1)N(Cc1ccc(Cl)cc1)CCS2 | -2.43 | 
38 | O=C(Nc1ccc2nc3n(c(=O)c2c1)CCCC3)c1ccc(Cl)nc1 | 3.67 | 
39 | O=S(=O)(Cc1ccc(Cl)cc1Cl)c1ccc(Cl)cc1 |  | 1.3 µM (active)
40 | O=C(CCc1nc2ccccc2c(=O)[nH]1)OCC(=O)c1cccc(Cl)c1 | 6.23 | 
41 | CCOC(=O)C(CO)NC(=O)C1(NC(C)=O)CCCC1 (stereo not drawn) | -10.1 | 
42 | Cc1ccnc(NC(=O)c2ccco2)n1 | -1.17 | 
43 | O=C(Cn1cnc2ccccc2c1=O)NNC(=O)c1ccccc1F | -0.586 | 
44 | CC1Cc2ccccc2N1S(=O)(=O)c1cccc(C(=O)OCC(=O)N2CCOCC2)c1 (stereo not drawn) | -2.28 | 
45 | CC(=O)Nc1ccc(Nc2cc(C)nc(Nc3ccc(NC(C)=O)cc3)n2)cc1 | 9.33 | 
46 | O=C(COC(=O)CSc1ccccc1)Nc1ccc(F)cc1F | -8.3 | 
47 | C[C@@H]1CN([C@@H](C)CO)C(=O)c2cccc(NS(=O)(=O)c3ccc(F)cc3)c2O[C@H]1CN(C)C(=O)NC1CCCCC1 | 6.72 | 
48 | CN1CCN(C(=O)c2ccc(-c3ccc(Br)cc3)o2)CC1 | 2.36 | 

From PubChem BioAssay AID624297 (National Center for Advancing Translational Sciences (NCATS), 2012)
